Assay outcomes deposited in PubChem BioAssay by Sanford-Burnham Center for Chemical Genomics.
PLAP activator: activates human placental alkaline phosphatase; purified PLAP enzyme, luminescent substrate read-out; stronger effect = higher value; activation fold at 20 µM; 96,000 tested, 1.2% active; AID 696; in the data active means activation fold above about 2
CYP2C19 inhib: human CYP2C19 inhibition. inhibition, % at 5 µM. 96,000 tested, 21% active. CYP2C19 Supersomes, luciferin-H EGE luminescence, 30 min. AID 778;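 active means CYP2C19 inhibition above a set limit at 5 µM in the primary screen, cut at about 50% in these data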;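 further: plate controls were negative control wells for no effect and 2.5 mM tranylcypromine positive control for full effect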
CYP2C9 activ: increases human cytochrome P450 2C9 activity | activation factor at 5 µM | P11712 | 96,000 tested, 1.4% active | recombinant CYP2C9, luciferin-H conversion, luminescence; stronger effect = higher value; factor 1 = untreated enzyme, 0 = blocked | AID 1024;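 active means activation factor of 2 or more for CYP2C9 at a 5 µM dose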;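 further: 0 = sulfaphenazole-blocked wells and 1 = vehicle-only wells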
Target sequence (P11712 whole entry, looked up): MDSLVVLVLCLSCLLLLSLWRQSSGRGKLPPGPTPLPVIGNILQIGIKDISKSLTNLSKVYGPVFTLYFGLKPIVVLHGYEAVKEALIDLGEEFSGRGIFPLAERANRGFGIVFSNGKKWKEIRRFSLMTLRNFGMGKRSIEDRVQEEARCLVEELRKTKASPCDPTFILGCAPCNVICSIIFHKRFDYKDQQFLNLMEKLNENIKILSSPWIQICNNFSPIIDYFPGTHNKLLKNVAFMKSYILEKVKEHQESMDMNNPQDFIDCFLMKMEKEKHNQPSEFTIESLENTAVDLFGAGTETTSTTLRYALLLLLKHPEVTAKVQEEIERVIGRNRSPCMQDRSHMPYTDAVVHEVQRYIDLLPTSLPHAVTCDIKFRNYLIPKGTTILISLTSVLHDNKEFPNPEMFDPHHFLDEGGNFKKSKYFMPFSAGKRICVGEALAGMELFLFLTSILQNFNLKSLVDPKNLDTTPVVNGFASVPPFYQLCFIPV
CYP2C9 inhib: blocks human cytochrome P450 2C9; 96,000 tested, 20% active; inhibition, % at 5 µM; CYP2C9 Supersomes, luciferin-H conversion, luminescence; AID 777;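 active means blocking of liver enzyme CYP2C9 beyond about 50% at 5 µM, limit read from the data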
CYP2C19 activ: activators of human cytochrome P450 2C19; recombinant CYP2C19, luciferin-H EGE luminescence; stronger effect = higher value; 0 = fully inhibited enzyme, 1 = untreated enzyme; activation factor at 5 µM; 96,000 tested, under 10 active;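 active means activation factor of at least 2 at 5 µM in the primary screen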;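 further: 0 = wells with 2.5 mM tranylcypromine and 1 = vehicle-only wells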
Starred values were filed as active, the others as inactive. Shown are actives, neighbours in structure and some others; about 31% of the full set was active somewhere.

What do the screens show for `COc1ccc(C(C)=O)cc1COC(=O)c1ccc2c(c1)OCO2`?
PLAP activator: 0.9; CYP2C19 inhib: 11; CYP2C9 activ: 0.7; CYP2C9 inhib: 30; CYP2C19 activ: 0.9

What do the screens show for `N#CC(C(=O)OCc1ccccc1)c1nc2ccccc2nc1N1CCOCC1` (stereo not drawn)?
PLAP activator: 1.1; CYP2C19 inhib: 50*; CYP2C9 activ: 0.6; CYP2C9 inhib: 40; CYP2C19 activ: 0.5

How did O=c1c2ccccc2oc2ncccc12 do in these assays?
PLAP activator: 1.1; CYP2C19 inhib: 14; CYP2C9 activ: 0.8; CYP2C9 inhib: 20; CYP2C19 activ: 0.9

What do the screens show for `COc1ccc(C(c2nnnn2Cc2cccs2)N2CCC(C(N)=O)CC2)c(OC)c1` (stereo not drawn)?
PLAP activator: 1.3; CYP2C19 inhib: 12; CYP2C9 activ: 0.8; CYP2C9 inhib: 18; CYP2C19 activ: 0.9

Results for Cc1ccc(/C=C2/NC(=O)N(c3ccccc3)C2=O)o1 ?
PLAP activator: 0.9; CYP2C19 inhib: 68*; CYP2C9 activ: 1.1; CYP2C9 inhib: -6; CYP2C19 activ: 0.3

How did CCCCC(=O)NC(c1ccco1)c1c(O)ccc2ccccc12 (stereo not drawn) do in these assays?
PLAP activator: 1.1; CYP2C19 inhib: 49; CYP2C9 activ: 0.3; CYP2C9 inhib: 70*; CYP2C19 activ: 0.5

Results for NC(=S)N/N=C/c1ccc(-c2ccc(Cl)c(Cl)c2)o1 ?
PLAP activator: 0.9; CYP2C19 inhib: 3; CYP2C9 activ: 0.9; CYP2C9 inhib: 11; CYP2C19 activ: 1

What do the screens show for `Cc1ccc(N(C(=O)Cn2nnc3ccccc32)C(C(=O)NCc2ccco2)c2ccc(C)o2)cc1` (stereo not drawn)?
PLAP activator: 1.5; CYP2C19 inhib: 39; CYP2C9 activ: 0.8; CYP2C9 inhib: 18; CYP2C19 activ: 0.6

Results for COc1ccc(C(NC(=O)CNC(C)=O)C(=O)Nc2ccc3c(c2)OCCO3)cc1 (stereo not drawn) ?
PLAP activator: 0.9; CYP2C19 inhib: 16; CYP2C9 activ: 0.9; CYP2C9 inhib: 5; CYP2C19 activ: 0.8

How did Cn1c2ccccc2c2cc(C(=O)OCC(=O)N3CC(=O)Nc4ccccc43)sc21 do in these assays?
PLAP activator: 1.1; CYP2C19 inhib: 86*; CYP2C9 activ: 2*; CYP2C9 inhib: -104; CYP2C19 activ: 0.1

What do the screens show for `CC(C)(C)C(=O)Nc1ccc(C(=O)Nc2cccnc2)cc1`?
PLAP activator: 1.4; CYP2C19 inhib: 4; CYP2C9 activ: 0.8; CYP2C9 inhib: 17; CYP2C19 activ: 1

How did Cc1ccc(S(=O)(=O)N(CC(=O)N2CCC(C(N)=O)CC2)Cc2ccc(F)cc2)cc1 do in these assays?
PLAP activator: 1.4; CYP2C19 inhib: 30; CYP2C9 activ: 0.6; CYP2C9 inhib: 38; CYP2C19 activ: 0.7

Results for O=C(COc1cc(O)c2c(=O)cc(-c3ccccc3)oc2c1)c1ccccc1 ?
PLAP activator: 1; CYP2C19 inhib: 32; CYP2C9 activ: 0.4; CYP2C9 inhib: 59*; CYP2C19 activ: 0.7

How did O=C(c1ccc(-c2ccccc2)cc1)N1CCN(c2ncccn2)CC1 do in these assays?
PLAP activator: 1.3; CYP2C19 inhib: 44; CYP2C9 activ: 0.4; CYP2C9 inhib: 64*; CYP2C19 activ: 0.6

Results for Nn1c(SCc2cn3ccsc3n2)nnc1-c1ccncc1 ?
PLAP activator: 1.2; CYP2C19 inhib: 65*; CYP2C9 activ: 0.9; CYP2C9 inhib: 8; CYP2C19 activ: 0.4

What do the screens show for `O=C(Nc1ccccc1)N(C1=NCCC1)c1ccc(OC(F)F)cc1`?
PLAP activator: 1; CYP2C19 inhib: 50*; CYP2C9 activ: 0.2; CYP2C9 inhib: 79*; CYP2C19 activ: 0.5

Results for O=C(CSc1cn(Cc2ccccc2)c2ccccc12)N1CCOCC1 ?
PLAP activator: 1.2; CYP2C19 inhib: 88*; CYP2C9 activ: 0.8; CYP2C9 inhib: 21; CYP2C19 activ: 0.1

What do the screens show for `CCC(Oc1ccccc1)C(=O)Nc1cc(C)on1` (stereo not drawn)?
PLAP activator: 1; CYP2C19 inhib: 36; CYP2C9 activ: 0.5; CYP2C9 inhib: 46; CYP2C19 activ: 0.6

How did Cc1cc2c(c(=O)n1Cc1ccco1)C(c1cccnc1)C(C#N)=C(N)O2 (stereo not drawn) do in these assays?
PLAP activator: 0.8; CYP2C19 inhib: 14; CYP2C9 activ: 0.3; CYP2C9 inhib: 66*; CYP2C19 activ: 0.9

How did CC(C)(C)NC(=O)COc1ccc(-c2ccccc2)cc1 do in these assays?
PLAP activator: 1.2; CYP2C19 inhib: 10; CYP2C9 activ: 1.2; CYP2C9 inhib: -18; CYP2C19 activ: 0.9

What do the screens show for `CCOC(=O)C1=C(CSc2nc(-c3ccccc3)ccc2C#N)OC(N)=C(C#N)C1c1ccccc1` (stereo not drawn)?
PLAP activator: 1.2; CYP2C19 inhib: 59*; CYP2C9 activ: 0.1; CYP2C9 inhib: 92*; CYP2C19 activ: 0.4

How did Cc1csc(NC(=O)CCSCCc2ccccn2)n1 do in these assays?
PLAP activator: 0.8; CYP2C19 inhib: 61*; CYP2C9 activ: 0.6; CYP2C9 inhib: 41; CYP2C19 activ: 0.4

How did C=CCNc1ncnc2c1cnn2-c1ccc(Cl)cc1 do in these assays?
PLAP activator: 0.9; CYP2C19 inhib: 2; CYP2C9 activ: 0.8; CYP2C9 inhib: 21; CYP2C19 activ: 1

Results for c1csc(-c2nnsc2-c2nc3ccccc3[nH]2)c1 ?
PLAP activator: 1.3; CYP2C19 inhib: 73*; CYP2C9 activ: 0.7; CYP2C9 inhib: 27; CYP2C19 activ: 0.3

What do the screens show for `CC(=O)CSc1nc(N)c(C#N)c(-c2cccs2)c1C#N`?
PLAP activator: 0.7; CYP2C19 inhib: -13; CYP2C9 activ: 0.4; CYP2C9 inhib: 60*; CYP2C19 activ: 1.1

Results for O=c1c2ccccc2oc2nc(-c3ccco3)n(Cc3ccccc3)c(=O)c12 ?
PLAP activator: 1; CYP2C19 inhib: 7; CYP2C9 activ: 1; CYP2C9 inhib: 5; CYP2C19 activ: 0.9

How did COc1cnc(SCc2c(Cl)cccc2Cl)nc1Cl do in these assays?
PLAP activator: 0.9; CYP2C19 inhib: 45; CYP2C9 activ: 1; CYP2C9 inhib: 2; CYP2C19 activ: 0.5

Results for CCCCN(C(=O)c1ccc(Cl)cc1)C1CC2CCC(C1)N2C (stereo not drawn) ?
PLAP activator: 0.8; CYP2C19 inhib: 22; CYP2C9 activ: 1; CYP2C9 inhib: -3; CYP2C19 activ: 0.8

What do the screens show for `COc1ccc(C(=O)NCCn2ccc3ccccc32)cc1`?
PLAP activator: 0.8; CYP2C19 inhib: 78*; CYP2C9 activ: 1.2; CYP2C9 inhib: -20; CYP2C19 activ: 0.2

Results for c1ccc(CCc2ccccc2-c2nc(-c3ccccn3)no2)cc1 ?
PLAP activator: 0.8; CYP2C19 inhib: 10; CYP2C9 activ: 0.8; CYP2C9 inhib: 19; CYP2C19 activ: 0.9

What do the screens show for `Cn1c(=O)c2c(nc(NCCCO)n2Cc2cccc(C(F)(F)F)c2)n(C)c1=O`?
PLAP activator: 1.4; CYP2C19 inhib: 59*; CYP2C9 activ: 0.7; CYP2C9 inhib: 29; CYP2C19 activ: 0.4
